# HT1080 IDH1KD tx: kills HT-1080 cells with IDH1 knockdown | HT-1080 IDH1 knockdown viability, ATP luminescence, 48 h | Potency, µM (doses to about 46.1 µM), for the others: at the top dose activity, negative = toxicity, usual class: cytotoxic | 2% of 360,000 active | AID 686971;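 note: potency is the fitted concentration of half-maximal effect; 0% = DMSO wells and -100% = cell-free medium wells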
#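 Knockdown cells (IDH1KD HT-1080) received compounds 2 h after plating at 750 cells/well and were kept 48 h at 37 °C in 5% FBS RPMI. A CellTiter-Glo luminescence read gave % activity for curve fitting.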
# DT40 TDP1 CPT: growth inhibition of DT40 Tdp1-/-;hTDP1 cells with camptothecin (screen for TDP1 inhibitors). chicken DT40 Tdp1-/-;hTDP1 cells + 20 nM CPT, ATP luminescence, 48 h. Potency, µM (highest dose often 46.2 µM), for the others: at the top dose activity change, negative = growth inhibition, actives largely listed as inhibitors. 12% of 420,000 active. AID 686979; note: potency is the fitted concentration of half-maximal effect; nearly all actives have a fitted effect of over 55% in size
#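 Chicken DT40 Tdp1-/- cells complemented with human TDP1, 400 cells/well, exposed to compounds plus 20 nM camptothecin for at least 48 h at 37 C; viability read as ATP content by CellTiter-Glo luminescence.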
# IL-1B inflam inh: inhibitors of inflammasome signaling (IL-1 beta secretion); THP-1 LPS/ATP IL-1B secretion, AlphaLISA, 16 h; hits give low values; activity change, % at 57.5 µM; 4.7% of 360,000 active; in the data active = activity change below about -50%; inconclusive = mostly about -30% to -49%
#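 Secreted IL-1B measured by AlphaLISA bead assay after 16 h compound exposure of THP-1 cells; compounds (final up to 57.5 uM) added 1 h before LPS (250 ng/mL) and ATP (1.25 mM) stimulation; lower signal means less secretion.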
# ALOX12 inh: ALOX12 (human) lipoxygenase inhibition | P18054 | Potency, µM (doses to about 108 µM), without a hit: at the top dose activity change, negative = inhibition, usual class: inhibitors | AID 1671190 | purified 12hLO, xylenol orange hydroperoxide absorbance | 1.1% of 580,000 active; note: potency is the fitted concentration of half-maximal effect
# Target sequence (P18054 whole entry, looked up): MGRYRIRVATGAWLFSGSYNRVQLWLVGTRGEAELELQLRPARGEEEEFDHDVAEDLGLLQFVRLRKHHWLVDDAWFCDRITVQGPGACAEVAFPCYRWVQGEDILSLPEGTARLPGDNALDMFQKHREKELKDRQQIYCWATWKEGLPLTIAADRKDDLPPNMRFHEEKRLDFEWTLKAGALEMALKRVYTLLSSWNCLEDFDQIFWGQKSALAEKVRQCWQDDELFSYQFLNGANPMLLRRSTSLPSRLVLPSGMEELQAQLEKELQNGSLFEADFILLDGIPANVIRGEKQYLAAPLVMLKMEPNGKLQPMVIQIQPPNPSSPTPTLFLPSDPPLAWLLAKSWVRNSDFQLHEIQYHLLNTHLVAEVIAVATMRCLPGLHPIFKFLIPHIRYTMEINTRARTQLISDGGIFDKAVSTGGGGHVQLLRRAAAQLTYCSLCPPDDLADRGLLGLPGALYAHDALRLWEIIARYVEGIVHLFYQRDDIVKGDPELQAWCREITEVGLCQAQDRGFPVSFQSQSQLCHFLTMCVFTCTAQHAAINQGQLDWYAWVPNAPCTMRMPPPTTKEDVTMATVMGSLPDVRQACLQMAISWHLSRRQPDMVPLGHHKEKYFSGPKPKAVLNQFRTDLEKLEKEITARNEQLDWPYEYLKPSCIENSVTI
#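 Purified human 12hLO at 150 nM in 25 mM Hepes, 0.01% Triton X-100, pH 7.0, preincubated 15 min at room temperature with compound. Reaction started with 40 uM arachidonic acid, 30 min at room temperature. Hydroperoxide measured by Fe-xylenol orange, 573/405 nm absorbance ratio.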
# DT40 TDP1 no CPT: qHTS for Inhibitors of human tyrosyl-DNA phosphodiesterase 1 (TDP1): qHTS in cells in absence of CPT | DT40 Tdp1-/- hTDP1 cells, no CPT, ATP luminescence, 48 h | Potency, µM (titrated, usually from 46.2 µM), inactives show at the top dose activity change, negative = growth inhibition, usual class: inhibitors | 15% of 420,000 active | AID 686978, 2013; note: potency is the fitted concentration of half-maximal effect; nearly all actives have a fitted effect of over 55% in size
#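 Camptothecin absent (DMSO only). Human TDP1-complemented DT40 knockout cells, 400 cells/well, 37 °C for minimum 48 hr; ATP measured via CellTiter-Glo, 30 min dark incubation, luminescence.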
# HT1080-NT tox: kills 2HG-producing HT-1080-NT fibrosarcoma cells | HT-1080-NT fibrosarcoma viability, CellTiter-Glo ATP luminescence, 48 h | Potency, µM (doses to about 46.1 µM), without a hit: at the highest dose activity, negative = less viability, hits mostly cytotoxic | 1.6% of 360,000 active | AID 686970;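 note: NT is the 2HG producing partner of a matched IDH1 knockdown line; potency is the fitted concentration of half-maximal effect; 0% = DMSO-treated cells and -100% = media-only wells without cells; nearly all actives have a fitted effect of over 55% in size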
#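 750 cells/well, RPMI + 5% FBS; 2 h settle, compound pin-transfer, 48 h at 37 degrees C. CellTiter-Glo 10 min RT, luminescence. Normalized to DMSO and media-only wells.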
# The depositor's hits bear a star; u = inconclusive; x = no result shown; [ ] = another dose, or the depositor's remark. This excerpt belongs to a sample that is enriched for hits. Unless noted, calls come from the whole dose curve; as a rule, active = well fitted curve in the direction sought with a large enough effect; inconclusive = small, poorly fitted or top-dose-only effect, or another doubt; inactive = no such curve, though single readings can be large; an effect the other way counts as inactive or inconclusive. Unless noted, % is set by controls: 0 for no effect and ±100 for the full control effect.
SMILES,HT1080 IDH1KD tx,DT40 TDP1 CPT,IL-1B inflam inh,ALOX12 inh,DT40 TDP1 no CPT,HT1080-NT tox
Cn1c(=O)oc2cc(S(=O)(=O)N3CCN(c4ccccc4F)CC3)ccc21,-2%,0%,50,29%,-7%,13%
CCCC(=O)NNc1c2ccccc2nc2ccccc12,9%,-11%,-18,2%,u,-1%
O=C(Nc1ccn(CCCN2CCN(c3ccccc3)CC2)c(=O)n1)OCc1ccccc1,-1%,u,-23,u,15µM*,-23%
c1ccc(Nc2nc(-c3ccccn3)cs2)cc1,-3%,13µM*,u,3%,7.3µM*,-1%
O=C(CSc1ccc2nnc(-c3cccnc3)n2n1)NCC1CCCO1 (configuration not stated),7%,13%,6,25%,-14%,13%
C=CCNC(=O)c1onc(CCl)c1C(=O)OC,26µM*,23µM*,110,-14%,u,u
COc1cccc(Cn2c(=O)c(-c3ccc(F)cc3)nc3cnc(N4CCNCC4)nc32)c1,x,13µM*,x,u,23µM*,x
Cc1nc(-c2cc3ccc(OC(=O)C4CC4)cc3oc2=O)cs1,x,x,x,-9%,x,x
COc1ccc(S(=O)(=O)N2CCN(C(=O)c3cc(-c4ccc(Br)cc4)n[nH]3)CC2)cc1OC,u,9.2µM*,x,32%,7.3µM*,u
CCCCCn1c(CNC(=O)c2cccs2)nc2ccccc21,8%[9.24 µM],u,-54*,-3%,u,13µM*
CC1CN(C(=O)CCC(=O)NCCCN2CCN(Cc3ccccc3)CC2)c2cc(Cl)ccc2O1 (configuration not stated),-2%,21µM*,-22,-19%,u,-11%
COCCn1c(CN2CCN(C(c3ccccc3)c3ccccc3)CC2)nc2c1c(=O)n(C)c(=O)n2C,10%,u,22,0%,16µM*,14%
Cc1nn(-c2nc3c(c(=O)[nH]c(=O)n3C)n2C/C=C/c2ccccc2)c(C)c1C,x,x,x,9%,x,x
O=C(O)c1cccc(COc2cc(Cl)ccc2Cl)c1,x,x,x,-24%,x,x
CC1=C(C(=O)OC2CCCCC2)C(c2ccc(O)cc2)C2=C(CC(C)(C)CC2=O)N1 (configuration not stated),x,x,x,-29%,x,x
Cc1cc(C)cc(NC(=O)C2CCCCN2S(=O)(=O)c2ccccc2)c1 (configuration not stated),-6%,21µM*,-3,-11%,13µM*,-3%
Cc1ccc(-c2ccc3nnc(CNC(=O)CCC4CCCC4)n3n2)cc1,x,x,x,-24%,x,x
COc1cccc(/C(O)=C/c2nc3ccc(C(=O)NCCc4ccc(Cl)cc4)cc3[nH]c2=O)c1,u,6.5µM*,28,-18%,6.5µM*,18µM*
Cc1csc(NC(=O)NC2CC(=O)N(c3ccc(F)cc3)C2)n1 (configuration not stated),x,x,x,16%,x,x
COc1cccc(N2CCN(C(=O)c3c(C)oc4ncnc(N5CCOCC5)c34)CC2)c1,x,2%,x,-17%,-17%,x
CCc1ccccc1N(C(=O)c1snc(C(N)=O)c1N)C(C(=O)NCC1CCCO1)c1ccc(N(C)C)cc1 (configuration not stated),-12%,u,-2,-16%,u,-14%

# From PubChem BioAssay
